# Reference: PubChem BioAssay (NCI)
# Compounds without any hit were thinned out: in the full panel of roughly 83,000, 20% have a hit.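 Compound tested at a single concentration for 48 hours in 96-well plates; a percent growth value below 10 was scored as active.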 A number with no mark means an inactive call. Active and inactive are the calls of the source.
# Test system: NCI-H226 lung
# Test: NCI-60 one-dose screen, 48 h (100 = growth as untreated, 0 = no growth, -100 = all killed)
# Details: 10 µM
# Description: Growth inhibition of the NCI-H226 human Non-Small Cell Lung tumor cell line is measured as a screen for anti-cancer activity. Cells are grown in 96 well plates and exposed to the test compound for 48 hours. Compounds are tested at a single concentration, which is 10^-5 M for most compounds. The reported endpoint is percent growth (GI% or GIPRCNT), where numbers from 0 - 100% represent growth inhibition, and numbers from -100% - 0 represent cell death. For example, a value of 40 represents 60% growth inhibition. A value of 0 means no net growth occurred over the course of the experiment. A value of -40 indicates 40% of cells at the beginning of the experiment died by the end of the experiment. A value of -100 means all cells are dead at the end of the experiment.
# NCI-60 Human Tumor Cell Lines Screen was performed using the standard one-dose NCI protocol, which is described in more detail at https://dtp.cancer.gov/discovery_development/nci-60/default.htm.
# Compounds with GIPRCNT values below 10 were considered active. Activity score was based on GIPRCNT using the following formula: […]
# Score is 0 for GIPRCNT values of 100 or above, 50 for GIPRCNT values of 0, and 100 for GIPRCNT values of -100.
row,SMILES,growth
1,Cc1ccc(/C=C2/C(=O)N(C)c3ccc(S(=O)(=O)Nc4ccc(C(C)(C)C)cc4)cc32)s1,63.9%
2,C=CCn1c(SCC(=O)Nc2ccc(C(=O)/C=C/c3ccc(Cl)cc3)cc2)nnc1-c1cc(-c2ccccc2)nc2ccccc12,73.6%
3,COc1cc(C2CC(c3cc(Cl)c(C)cc3O)=NN2c2ccc(S(N)(=O)=O)cc2)cc(OC)c1OC (stereo not given),23.5%
4,O=S(=O)(O)c1cccc(Nc2ccc3ccccc3c2)c1,86.5%
5,O=C(Nc1ccc(OS(=O)(=O)c2ccccc2)cc1)C1CCCCC1,87%
6,CS(=O)(=O)c1nccc(-c2c(-c3cccc(OCc4ccccc4)c3)nc3sccn23)n1,50.8%
7,COc1ccc2c(c1)OC(N)=C(C#N)C2c1cc(OC)c(OC)c(OC)c1 (stereo not given),54.2%
8,O=C1/C=C/[C@@H](O)[C@@H]2C[C@@H](O)C[C@H]2/C=C/CCC[C@H](CCc2ccc(C(F)(F)F)cc2)O1,0.477% (active)
9,COc1ccc2c(c1)CC=C1[C@@H]2CC[C@]2(C)C(=O)/C(=N/O)C[C@@H]12,87.6%
10,O=[N+]([O-])c1ccc(NCSc2ccc(Cl)cc2)cc1,112%
11,O=C(Nc1cc(Cl)cc2c1-c1ccc(Cl)cc1C2O)C(Cl)Cl (stereo not given),55%
12,CC(C)N(CCOc1cccc(-c2nc3sccn3c2-c2ccnc(S(C)(=O)=O)n2)c1)C(C)C,67.5%
13,COc1ccc2nc3cc(Cl)ccc3c(NCCCNCCO)c2c1,-9.48% (active)
14,CC(C)(C)OC(=O)N1CCc2c(sc3ncnc(N/N=C/c4cccc(Br)c4)c23)C1,67.3%
15,CCN(CC)CCOC(=O)c1cc(OCc2ccccc2)c(OCc2ccccc2)c(OCc2ccccc2)c1,73.6%
16,Clc1ccc(Cc2ccncc2)cc1,109%
17,O=C(CSc1nnc(-c2ccc(Cl)cc2)o1)Nc1ccc(C(=O)/C=C/c2ccc(Cl)cc2)cc1,93.3%
18,O=[N+]([O-])c1cc(Cl)cc(Cl)c1O,101%
19,COc1cc(OC)c2c(=O)c(O)c(-c3ccccc3)oc2c1,69.3%
20,COc1cc2c(Nc3ccc(S(N)(=O)=O)cc3)ncnc2c(OC)c1OC,84.9%

row,SMILES,growth
1,COc1cc2cc(Oc3ccc(NC(=O)Nc4cccc(C(F)(F)F)c4)cc3)c(C)nc2cc1OC,-23.5% (active)
2,COc1cc(C(=O)/C(C)=C/c2c[nH]c3ccccc23)cc(OC)c1OC,61.7%
3,Cc1cccc(N=Cc2ccccc2O)c1C,104%
4,COc1ccc(-c2nn(-c3cccc(Cl)c3)cc2-c2cc(-c3ccccc3)[nH]c(=O)c2C#N)cc1,24%
5,Cc1cc(C(C#N)c2ccc(Cl)cc2)c(Cl)cc1NC(=O)c1cc(I)cc(I)c1O (stereo not given),45.4%
6,CN(C)CCCN1c2ccccc2CCc2ccc(Cl)cc21,85.7%
7,CCCCCOC(=O)Nc1nc(=O)n(C2O[C@H](C)[C@@H](O)[C@H]2O)cc1F (stereo not given in full),97.7%
8,CN(C)CCN(Cc1ccccc1)c1ccc2ccccc2n1,111%
9,Brc1ccc2c(c1)-c1ccccc1C1=NCCN12,-14.2% (active)
10,O=C(CI)OCC(COC(=O)CI)OC(=O)CI,97.1%
11,COc1ccc(C(=O)N/N=C/c2cc(C(F)(F)F)ccc2Cl)cc1,82.3%
12,C=C(NC(=O)C(=C)NC(=O)c1csc(C2=NC3c4csc(n4)C4NC(=O)c5csc(n5)C(C(C)(O)C(C)O)NC(=O)C5CSC(=N5)C(=CC)NC(=O)C(C(C)O)NC(=O)c5csc(n5)C3(CC2)NC(=O)C(C)NC(=O)C(=C)NC(=O)C(C)NC(=O)C(C(C)CC)NC2C=Cc3c(C(C)O)cc(nc3C2O)C(=O)OC4C)n1)C(N)=O (stereo not given),-59.6% (active)
13,O=C(O)c1ccc(-n2cc(CNc3ccc(Cl)cc3)c(-c3ccccc3)n2)cc1,99.1%
14,Cc1ccc(NCCNCC(C)(C)O)c2c(=O)c3ccc(Cl)cc3sc12,76.6%
15,CC(C)(C)c1ccc(S(=O)(=O)N[C@H]2CC[C@H]3[C@@H]4CCc5cc(O)c([N+](=O)[O-])cc5[C@H]4CC[C@]23C)cc1,80%
16,CCOC(=O)c1cc(C(=O)c2ccc(OC)c(OC)c2)n2ccncc12,101%
17,O=C(CSc1nnc(-c2cccnc2SCc2ccccc2)o1)Nc1nc(Cl)cc(Cl)n1,83.7%
18,CC(=O)[C@@]12O[C@](C)(c3ccccc3)O[C@@H]1CC1C3CCC4=CC(=O)CC[C@]4(C)C3CC[C@@]12C (stereo not given in full),78.5%
19,O=C(CSc1nccc(Nc2cccc3ccccc23)n1)c1ccc(Cl)cc1,84.8%
20,Cc1c2cnccc2c(C)c2c1oc1ccccc12,69.4%
